Calls of active or inactive are those of the source. Rule for the calls: active = hit-call score of the fitted dose curve at least 0.9, where 1 is the maximum; inactive = score below 0.9.
Read-out: not listed separately
Test: BSK_CASM3C_Proliferation: Cell Proliferation Assessment in the BioMAP Diversity Plus: CASM3C Assay (AID 2283047);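 note: sulforhodamine B total protein stain as relative cell number at 560 nm; sub-confluent cells exposed 48 h before staining; fitted both ways against DMSO so gain or loss of cell number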
Settings: primary human coronary artery smooth muscle cells

SMILES	outcome	AC50
C=C(C)C(N)=O	inactive	
c1ccc2c(c1)-c1ccc3ccc4cccc5cc-2c1c3c45	inactive	
O=C(O)C(F)(F)C(F)(F)C(F)(F)C(F)(F)C(F)(F)C(F)(F)C(F)(F)C(F)F	inactive	
C[C@]12CC[C@@H]3c4ccc(O)cc4CC[C@H]3[C@@H]1CC[C@@H]2O		13.4 µM (active)
CCCCCCCCCC(=O)OCC		20 µM (active)
Nc1ccc(N)c([N+](=O)[O-])c1	inactive	
CCCCN(CCO)CCO	inactive	
CC(=O)OC(C)(C)C1CC=C(C)CC1 (centres undefined)		29.6 µM (active)
CC1=CC(C)C(C=O)C(C)C1 (centres undefined) (tested in a mixture with another compound)	inactive	
CCC(=O)OCC=Cc1ccccc1	inactive	
CC=CC(=O)C1=C(C)C=CCC1(C)C	inactive	
CC(=O)CCC=C(C)CCC=C(C)C		0.197 µM (active)
CCCCCCCC1CCCC1=O (centres undefined)		31.2 µM (active)
O=S1(=O)CC(Cl)(Cl)C(Cl)(Cl)C1		0.113 µM (active)
CCCCCCCCCCCCS		24.4 µM (active)
CC(=O)OCC=C(C)CCC=C(C)CCC=C(C)C	inactive	
OCC(F)(OC(F)(F)C(F)(OC(F)(F)C(F)(F)C(F)(F)F)C(F)(F)F)C(F)(F)F (centres undefined)	inactive	
CC1(C)[C@H](C=C(Cl)Cl)[C@H]1C(=O)OCc1cccc(Oc2ccccc2)c1	inactive	
CCOC(=O)C=Cc1ccccc1	inactive	
O=C(O)C(F)(F)OC(F)(F)C(F)(F)OC(F)(F)C(F)(F)C(F)(F)C(F)(F)F	inactive	
CC(C)(C)c1cccc(O)c1	inactive	
CC(C)Cc1ccc(C(C)C(=O)O)cc1 (centres undefined)		0.2 µM (active)

Read-out: Monokine induced gamma interferon (MIG), CXCL9 (gene 4283)
Test: BSK_CASM3C_MIG: BioMAP Diversity Plus: CASM3C Assay for Monokine induced gamma interferon (MIG) Biomarker Activity (AID 2283048);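 note: MIG protein level measured by ELISA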
Settings: primary human coronary artery smooth muscle cells; actives raise or lower the signal

SMILES	outcome	AC50
C=C(C)C(N)=O	inactive	
c1ccc2c(c1)-c1ccc3ccc4cccc5cc-2c1c3c45	inactive	
O=C(O)C(F)(F)C(F)(F)C(F)(F)C(F)(F)C(F)(F)C(F)(F)C(F)(F)C(F)F	inactive	
C[C@]12CC[C@@H]3c4ccc(O)cc4CC[C@H]3[C@@H]1CC[C@@H]2O		12.2 µM (active)
CCCCCCCCCC(=O)OCC		31.5 µM (active)
Nc1ccc(N)c([N+](=O)[O-])c1	inactive	
CCCCN(CCO)CCO	inactive	
CC(=O)OC(C)(C)C1CC=C(C)CC1 (centres undefined)	inactive	
CC1=CC(C)C(C=O)C(C)C1 (centres undefined) (tested in a mixture with another compound)	inactive	
CCC(=O)OCC=Cc1ccccc1	inactive	
CC=CC(=O)C1=C(C)C=CCC1(C)C	inactive	
CC(=O)CCC=C(C)CCC=C(C)C	inactive	
CCCCCCCC1CCCC1=O (centres undefined)		31.8 µM (active)
O=S1(=O)CC(Cl)(Cl)C(Cl)(Cl)C1		2.22 µM (active)
CCCCCCCCCCCCS	inactive	
CC(=O)OCC=C(C)CCC=C(C)CCC=C(C)C	inactive	
OCC(F)(OC(F)(F)C(F)(OC(F)(F)C(F)(F)C(F)(F)F)C(F)(F)F)C(F)(F)F (centres undefined)	inactive	
CC1(C)[C@H](C=C(Cl)Cl)[C@H]1C(=O)OCc1cccc(Oc2ccccc2)c1	inactive	
CCOC(=O)C=Cc1ccccc1	inactive	
O=C(O)C(F)(F)OC(F)(F)C(F)(F)OC(F)(F)C(F)(F)C(F)(F)C(F)(F)F	inactive	
CC(C)(C)c1cccc(O)c1	inactive	
CC(C)Cc1ccc(C(C)C(=O)O)cc1 (centres undefined)	inactive	
